The values that follow come from ChEMBL document CHEMBL3433997, “St. Jude Leishmania screening dataset” (2016).

Molecules are shown by their SMILES.

The target of the assay is Hexose transporter 1 (Plasmodium falciparum) (UniProt O97467). As to the kind of experiment: ST_JUDE_LEISH: Cytotoxicity at 2uM final concentration against transgenic Leishmania Mexicana promastigotes LmPfHT that are glucose transport deficient and complemented with the Plasmodium falciparum hexose transporter. Activity is measured by DNA content using SYBR green in vitro. It counts as functional.
As to `COc1ccc2nccc([C@@H](O)CN3CCC(NCc4cc5ccccc5[nH]4)CC3)c2c1`, the inhibition came to 23.5%.
With `CCNC(=O)Nc1cccc(-c2ccc(-c3nc4cccc(C)c4[nH]3)s2)c1`, the inhibition stood at 1.4%.
For the molecule `O=C(Nc1ccc(-c2cccc(-c3nc4cc(F)ccc4[nH]3)c2)cc1)Nc1ccc(F)c(F)c1F`, the inhibition turned out to be 7.02%.
As to `Cc1cc(N)c2cc(NC(=O)c3cccc4ccccc34)ccc2n1`, the inhibition amounted to 1.19%.
As to `COc1cc(OC)cc(C(=O)N2CCOC(CCN3CCC(c4ccccc4)CC3)(c3ccc(Cl)c(Cl)c3)C2)c1` (centres undefined), the inhibition was -0.92%.
On to `COc1ccccc1N1CCN(CCCCNC(=O)c2ccc(NC(=O)c3ccc4ccccc4c3)cc2)CC1`, for which the inhibition amounted to 1.01%.
For the molecule `COc1ccc(CCNC(C)Cc2ccc(C(=O)Nc3ccc(CC(C)NCCc4cccc(Cl)c4)cc3)cc2)cc1` (centres undefined), the inhibition stood at 13%.
To `CCN(CCCN1CCCCC1)c1cc(C)nc(Nc2ccc(C)c(Cl)c2)n1` belongs 2.33%; to `CCC(C)NS(=O)(=O)c1ccc2nc(Nc3ccc(C)c(Cl)c3)n(C3CCCCC3)c2c1` (centres undefined), 5.72%.
For `NC(=O)COc1c(C2CCN(CCN3CCC(CNC(=O)c4ccc(-c5ccc(C(F)(F)F)cc5)cc4)CC3)CC2)ccc2c1CCCC2`, the inhibition was 4.29%.
On to `CC(C)N1CCC(Oc2ccc(CN3CCN(C(c4ccccc4)c4ccc(Cl)cc4)CC3)cc2)CC1` (centres undefined), for which the inhibition was 3.12%.
For `O=C(Nc1ccc(Cl)cc1)Nc1ccc(-c2cccc(-c3nc4ccccc4[nH]3)c2)cc1`, the inhibition worked out at 2.71%.
Next, `O=S(=O)(NCCN1CCCC1)c1ccc(-c2ccc(CNC3Cc4ccccc4C3)cc2)s1`: 12.6%; `Fc1cccc(C=NN=c2cc[nH]c3ccc(C(F)(F)F)cc23)c1`: 8.79%.

For orientation: inhibition means the change of the read-out against control, counted positive when it falls.
